Source: PubChem (National Center for Advancing Translational Sciences (NCATS))
A selection: hits, their analogues and other compounds. The true share with any hit is near 0.85%.
CCT modulator: High-Throughput Screening for Modulators of Cytosolic Chaperonin Activity. purified chaperonin ATPase assay, HTRF ADP detection, 30 min. activity change, % (concentration not given with the values), hits read low. 360,000 compounds, 0.3% hits. AID 651819, 2012; in the data active = activity change below about -30%
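ATPase activity: ADP formed was measured by HTRF Transcreener (665/615 nm ratio) after 30 min at 37 deg C with 10 uM ATP. Compounds screened at one 76 uM concentration against 40 or 20 nM TRiC in Tris pH 7.4/KCl/MgCl2/DTT buffer.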
MmCpn inh: Inhibitors of TCP-1 ring complex (TRiC) of Methanococcus maripaludis (MmCpn): qHTS; Chaperonin Mm-Cpn (Methanococcus maripaludis); Potency, µM (top dose mostly 76.9 µM), most hits filed as inhibitors; 330,000 compounds, 0.031% hits; purified Mm-Cpn ATPase, ADP Transcreener TR-FRET; note: nearly all actives have a fitted effect of over 80% in size
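Purified archaeal Mm-CPN (25nM final) preincubated 10 min at 37degC with compound, then 10uM ATP for 30 min at 37degC; ADP measured by HTRF Transcreener TR-FRET; buffer 30 mM TRIS pH 7.4, 100mM KCl, 5mM MgCl2, 1mM DTT.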
GRP78 ERSR act: qHTS for Inducers of the Endoplasmic Reticulum Stress Response (ERSR) in Human Glioma: qHTS; U87-MG GRP78 promoter luciferase reporter, 16 h; Potency, µM, most hits filed as activators; 420,000 compounds, 0.02% hits; note: series mostly up to about 76 µM; nearly all actives have a fitted effect of over 35% in size
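Stably transfected U87-MG human glioma cells carrying a GRP78-based luminescent sensor were seeded at 1000 cells/well, pin-dosed with compounds and incubated 16 h. Luciferase reagent was then added, and end-point luminescence was read after 10 min at room temperature.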
mIDH1 inhibitor: qHTS for Inhibitors of mutant isocitrate dehydrogenase 1 (IDH1): qHTS | 390,000 compounds, 0.093% hits | Isocitrate dehydrogenase [NADP] cytoplasmic (Homo sapiens), O75874 | Potency, µM (highest dose often 76.6 µM), usual class: inhibitors | AID 602179, 2012 | IDH1-R132H enzyme, NADPH consumption, diaphorase/resazurin fluorescence; note: nearly all actives have a fitted effect of over 65% in size
Target sequence (O75874 whole entry R132H, stated change not applied): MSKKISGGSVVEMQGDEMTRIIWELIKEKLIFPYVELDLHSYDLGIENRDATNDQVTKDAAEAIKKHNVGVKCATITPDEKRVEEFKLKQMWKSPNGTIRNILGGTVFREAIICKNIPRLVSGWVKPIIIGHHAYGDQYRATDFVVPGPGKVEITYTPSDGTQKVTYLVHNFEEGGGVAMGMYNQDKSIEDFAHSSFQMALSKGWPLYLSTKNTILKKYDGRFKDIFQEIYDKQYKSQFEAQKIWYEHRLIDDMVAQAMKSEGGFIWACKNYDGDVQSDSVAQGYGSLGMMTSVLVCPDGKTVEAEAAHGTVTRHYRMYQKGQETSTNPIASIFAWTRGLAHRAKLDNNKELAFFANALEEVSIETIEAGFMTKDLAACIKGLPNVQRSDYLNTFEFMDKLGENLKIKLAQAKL
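IDH1-R132H (0.5 ug/mL) preincubated 30 min with compound, then NADPH (0.016 mM) and alpha-KG (2 mM) added; 80 min at RT, pH 7.5. Remaining NADPH coupled via diaphorase/resazurin to fluorescence (540/590 nm); concentration-response curves normalized to no-enzyme control.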
GLS inhibitor: qHTS for Inhibitors of Glutaminase (GLS); Glutaminase kidney isoform, mitochondrial (Homo sapiens), O94925; GLS enzymatic activity, qHTS titration; Potency, µM (highest dose often 45.5 µM), most hits filed as inhibitors; 410,000 compounds, 0.21% hits
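Glutamate formation by hKGA was monitored fluorometrically using coupled glutamate oxidase, HRP and Amplex Red. Substrate was added as 1 mM L-glutamine solution; incubation was 30 min at RT after an initial read.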
pAkt inh: HTS Assay for Inhibitors of Akt Phophorylation: Primary Screen | 360,000 compounds, 0.32% hits | activity change, % for hits at 50 µM | Neuro2A IGF-stimulated pAkt S473 HTRF, 20 min; stronger effect = lower value | AID 651550, 2012; in the data active = activity change below about -80%; inconclusive = mostly about -51% to -80%
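Neuro2A cells (4,500/well, DMEM with 0.5% FBS) were treated with compound at a single 50 µM final concentration, stimulated with 6 nM IGF for 20 min at 37 °C, and lysed. Phospho-Akt Ser473 was read by HTRF as 665/615 ratio ×10^4.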
A number is an active result; – = inactive; ? = inconclusive; · = no result given; ! = not confirmed by another sample. Unless noted, calls come from the whole dose curve; as a rule, active = well fitted curve in the direction sought with a large enough effect; inconclusive = small, poorly fitted or top-dose-only effect, or another doubt; inactive = no such curve, though single readings can be large; an effect the other way counts as inactive or inconclusive.

SMILES | CCT modulator | MmCpn inh | GRP78 ERSR act | mIDH1 inhibitor | GLS inhibitor | pAkt inh
CO[C@H]1[C@H](NC(=O)c2ccco2)c2ccccc2C12CCN(Cc1cnn(-c3ccccc3)c1)CC2 | · | · | – | · | · | ·
O=[N+]([O-])c1cc(C(F)(F)F)ccc1NCCOc1ccccc1 | – | – | – | – | – | –
O=C(CCNC(=O)C1CCN(S(=O)(=O)c2ccccc2)CC1)NCc1ccc(Cl)cc1 | -80 | – | – | – | – | ·
CC(=O)N1CCC[C@H]1C(=O)NCC1Cc2cc(-c3cccc(OC(F)(F)F)c3)ccc2O1 (some centres not stated) | · | · | – | · | · | ·
COc1ccc(CN2CCN(C(C)=O)CC2)cc1OC1CCN(C(=O)c2ccc3[nH]c(C)c(C)c3c2)CC1 | · | · | – | · | · | ·
Cc1ccccc1NC(=O)Cc1nc(COC(=O)CSc2ccccc2)cs1 | – | – | – | – | – | –
COc1cc(/C=C2\SC(c3ccc(C)cc3)=NC2=O)ccc1O | – | – | – | – | – | –
O=C(NCC1(N2CCOCC2)CCCC1)c1cnn(-c2ncc3c(n2)-c2ccccc2CC3)c1C1CC1 | · | · | – | · | · | ·
COc1cccc(/C=N/n2c(C3CCCCC3)n[nH]c2=S)c1O | – | – | – | – | 7.9µM | –
CC1CCN(C(=S)NC(=O)c2ccc(C(C)(C)C)cc2)CC1 | – | – | – | – | – | –
O=C(O)c1ccccc1-c1nc2ccccc2c(=O)[nH]1 | – | – | – | – | – | -105%
CCC(=O)NNC(=O)CCC(=O)Nc1ccc(C)cc1C | – | – | – | – | – | –
COc1ccc(-c2cc(C(F)(F)F)c(C#N)c(SCC(=O)Nc3ccccc3C#N)n2)cc1 | -45 | – | – | – | – | –
COc1ccccc1N1C(=O)CCC1(C#N)c1ccccc1 (configuration not stated) | – | · | – | – | – | -107%
COc1ccccc1-c1cc2c(c(OC)c1)OCCN(C(=O)Cn1nc(-c3ccccc3)c3ccccc3c1=O)C2 | · | · | – | · | · | ·
C=CCOC(=O)C1CC=CCC1C(=O)Oc1ccc(F)cc1F (configuration not stated) | – | – | – | – | – | -80%
Cc1c(CN2CCOc3c(O)cc(-c4nc5ccccc5s4)cc3C2)cnn1C | · | · | – | · | · | ·
Cn1c(SCC(=O)Nc2ccc3cn[nH]c3c2)nnc1-c1cnccn1 | – | – | – | – | – | -97.3%
O=C(COC(=O)c1cc(=O)[nH]c2ccccc12)c1ccc(Br)cc1 | -126 | – | – | – | – | –
CC(C)(C)c1n[nH]c(=S)n(/N=C/c2cccs2)c1=O | -35.4 | – | – | – | – | –
CC(C)c1c(C(=O)N2CCCCC2c2cccnc2)cnn1-c1nccc(-c2cccs2)n1 (configuration not stated) | · | · | – | · | · | ·
COc1ccc(-c2noc(CCC(=O)N3CCN(c4ccccc4C)CC3)n2)cc1 | – | – | – | – | – | –
O=C1c2[nH]nc(-c3ccccc3O)c2C(c2cccc(Cl)c2)N1Cc1ccco1 (configuration not stated) | – | – | – | ? | – | –
C=CCOc1ccc(/C=N/NC(=O)C(=O)N2CCCCCC2)cc1OC | – | – | – | – | – | –
Cc1ncc2c(c1CNC(=O)c1cncs1)CCN(C(=O)c1ccc(C(C)(C)C)cc1)C2 | · | · | – | · | · | ·
SMILES | CCT modulator | MmCpn inh | GRP78 ERSR act | mIDH1 inhibitor | GLS inhibitor | pAkt inh
COC(=O)CN1C(=O)[C@H]2[C@@H](C3CC3)N3C(=O)CN(Cc4ccccn4)C(=O)[C@@]3(Cc3ccccc3)[C@H]2C1=O | -40 | – | – | – | – | –
COc1ccc(/C=N/N2C(C)CCCC2C)cc1O (configuration not stated) | – | – | – | – | 11µM | –
O=C(NC(=O)N1CCN(c2ccc([N+](=O)[O-])cn2)CC1)c1ccccc1F | – | – | – | – | – | –
CN1CCN2c3ccccc3Cc3ccccc3C2C1 (configuration not stated) | – | – | 35.5µM! | – | – | –
O=C(N/N=C/c1ccc(O)c(O)c1)c1cccc(S(=O)(=O)N2CCCC2)c1 | – | – | – | – | 11.2µM | –
CC1CCCCC1NC(=O)COC(=O)c1c2c(nc3ccccc13)/C(=C\c1ccco1)CC2 (configuration not stated) | – | · | – | – | 11µM | –
COC(=O)C1=C(O)C2(C(=O)O)CC(C(=O)OC)=C(O)C(C(=O)O)(C1)C2 | – | – | – | – | 11µM | –
CC(/C=C/c1ccccc1)=N\Nc1nc(-c2ccccc2)cs1 | -70 | – | – | – | – | –
S=c1[nH]nc(-c2ccc3ncccc3c2)n1-c1ccc2c(c1)OCCO2 | – | – | – | – | 6.3µM | –
COc1cc(=O)n2c(c1C(=O)NC(C)c1ccco1)CCN(C(=O)c1ccccc1SC)CC2 (configuration not stated) | · | · | – | · | · | ·
O=C(NCc1ccccn1)C1CCCN(S(=O)(=O)c2cc(Cl)ccc2Cl)C1 (configuration not stated) | – | · | ? | – | – | –
COc1cc(NC(=O)c2csc(-c3ccncc3)n2)cc(C(=O)Nc2cccc(C(F)(F)F)c2)c1 | -35! | – | – | – | – | –
COc1ccccc1CN1C(=O)c2cccc3cccc(c23)C1=O | – | – | – | – | 7.94µM | –
O=C(NCc1ccco1)C(c1ccncc1)N(C(=O)Cc1cccs1)c1ccccc1 (configuration not stated) | – | – | – | – | – | –
CN1C(=O)CC(CC(=O)N2CCCCC2CCO)(c2cccc(F)c2)C1=O (configuration not stated) | · | · | – | · | · | ·
